This note sets out measurements from the supplement of paper PMC9135407.

The assay deals with primary human hepatic stellate cells (donor 1). In words: scaled lipid accumulation score (0 = DMSO-like, 1 = nortriptyline-like); higher = stronger HSC inactivation (lipid re-accumulation), active = hit call of the paper. The note with it: 48 h.
[1] abbreviates: library stock concentration: 80 uM.
Setting [2] is: library stock concentration: 400 uM.
Setting [3] is: library stock concentration: 2 mM.
The mark [4] stands for this setting: library stock concentration: 10 mM.
Where [5] appears, read: library stock concentration: 3.33 mM.
The mark [6] stands for this setting: library stock concentration: 1 mM.

Several values for one entry are separate records, joined by “and”; a condition that tells them apart may be missing. Identical values can stand only once. Counter-ions that a name gives are not always drawn. Screen size: about 5,800 compounds; about 620 (11%) showed activity. The sample as a whole holds a higher share of actives than the screen did. Unmarked numbers belong to inactive results.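 Rule for the calls: active = score above a cut-off or among the top three wells of a plate; in these data no inactive exceeds 0.85.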

With `C[C@H]1Oc2cc(cnc2N)-c2c(nn(C)c2C#N)CN(C)C(=O)c2ccc(F)cc21`, the “scaled lipid accumulation score” value by setting is: under setting [1], at most 0; under setting [2], at most 0; under setting [3], 0.031; under setting [4], at most 0.

For `C[C@H]1COc2c(C3(N)CC3)c(F)cc3c(=O)c(C(=O)O)cn1c23`, the “scaled lipid accumulation score” value under setting [4] is 0.025 and ≤ 0.

For the compound `C[C@H]1COc2c(C3(N)CC3)c(F)cc3c(=O)c(C(=O)O)cn1c23` [Pazufloxacin], the “scaled lipid accumulation score” value (library stock concentration: 6.3 mM) is at most 0.

As to `Clc1ccccc1C(c1ccccc1)(c1ccccc1)n1ccnc1` [Clotrimazole], the “scaled lipid accumulation score” value was at most 0. Besides, the “scaled lipid accumulation score” value under setting [5] is at most 0. For the same compound, the “scaled lipid accumulation score” value (library stock concentration: 5.8 mM) is at most -0.001. In addition, under setting [4], the “scaled lipid accumulation score” value is at most 0.

With `CS(=O)(=O)O.N=C(NC(=O)c1nc(Cl)c(N)nc1N)Nc1ccccc1` [Phenamil methanesulfonate], the “scaled lipid accumulation score” value under setting [4] was 1.15 (active).

In the case of `N=C(N)NC(=O)c1nc(Cl)c(N)nc1N` [Amiloride hydrochloride dihydrate], the “scaled lipid accumulation score” value is at most 0.

Regarding `N=C(N)NC(=O)c1nc(Cl)c(N)nc1N`, where the note is “library stock concentration: 18.8 mM”, the “scaled lipid accumulation score” value is at most -0.021.

`N=C(N)NC(=O)c1nc(Cl)c(N)nc1N` [Amiloride]: the “scaled lipid accumulation score” value (library stock concentration: 8.7 mM) was at most -0.006.

For `N=C(NC(=O)c1nc(Cl)c(N)nc1N)Nc1ccccc1` [Phenamil], under “library stock concentration: 16.4 mM”, the “scaled lipid accumulation score” value was 1.07 (active).

For `N=C(N)NC(=O)c1nc(Cl)c(N)nc1N` [Amiloride HCl], the “scaled lipid accumulation score” value runs as follows: under setting [5], at most 0; under setting [4], at most 0.

On to `CC(=O)Nc1ccccc1` [Acetanilide], for which the “scaled lipid accumulation score” value was at most 0 under setting [5]; ≤ 0 and 0.04 under setting [4].

Take `N=C(N)NC(=O)c1nc(Cl)c(N)nc1N` [Amiloride hydrochloride]: the “scaled lipid accumulation score” value (library stock concentration: 7.5 mM) is at most -0.001 and the “scaled lipid accumulation score” value under setting [4] was at most 0.

With `N=C(N)NC(=N)Nc1ccccc1` [1-Phenylbiguanide hydrochloride], under setting [4], the “scaled lipid accumulation score” value is at most 0.

In the case of `CCCCCCCCCCCCCCCC(=O)NCCc1ccc(O)c(O)c1` [N-Palmitoyl Dopamine], the “scaled lipid accumulation score” value under setting [6] is at most 0.

With `CC[C@]1(O)C[C@@H]2CN(CCc3c([nH]c4ccccc34)[C@@](C(=O)OC)(c3cc4c(cc3OC)N(C)[C@H]3[C@@](O)(C(=O)OC)[C@H](OC(C)=O)[C@]5(CC)C=CCN6CC[C@]43[C@@H]65)C2)C1` [Vinblastine], under setting [5], the “scaled lipid accumulation score” value was 0.782.

Turning to `CC[C@]1(O)C[C@@H]2CN(CCc3c([nH]c4ccccc34)[C@@](C(=O)OC)(c3cc4c(cc3OC)N(C)[C@@H]3C45CCN4CC=C[C@](CC)([C@H]45)[C@H](OC(C)=O)[C@]3(O)C(=O)OC)C2)C1` (stereo not given in full) [Vinblastine], the “scaled lipid accumulation score” value under setting [4] was 0.956 (active).

Take `CCCCC[C@@H](O)/C=C/[C@H]1[C@H](C/C=C\CCCC(=O)O)C(=O)C[C@@H]1O` [ent-Prostaglandin E2]: under setting [6], the “scaled lipid accumulation score” value is at most 0.

For `CC(C)=CC[C@@H](O)C1=CC(=O)c2c(O)ccc(O)c2C1=O` [Shikonin], the “scaled lipid accumulation score” value was 0.554 (library stock concentration: 6.9 mM) and at most -0.012 (library stock concentration: 17.3 mM).

On to `CCCCC[C@H](O)/C=C/[C@H]1[C@H](O)CC(=O)[C@@H]1C/C=C\CCCC(=O)NCCO` [Prostaglandin E2 Ethanolamide], for which the “scaled lipid accumulation score” value under setting [6] is at most 0.

Take `CC(C1=C(CCN(C)C)Cc2ccccc21)c1ccccn1` (stereo in doubt) [(S)-(+)-Dimethindene maleate]: under setting [4], the “scaled lipid accumulation score” value was 0.162.

Consider `CCCCCC(O)/C=C/C=O` (stereo not given) [4-hydroxy Nonenal], for which the “scaled lipid accumulation score” value under setting [6] was at most 0.

With `Cc1cc(C(=O)Nc2cc(Nc3ccc4c(/C=C/c5ccccn5)n[nH]c4c3)ccc2F)n(C)n1` [listing 1 of 2 here], the “scaled lipid accumulation score” value by setting is: under setting [2], 0.035; under setting [3], 0.724.

Turning to `CNC(=O)c1ccccc1Sc1ccc2c(/C=C/c3ccccn3)n[nH]c2c1`, the “scaled lipid accumulation score” value under setting [2] is 0.07, the “scaled lipid accumulation score” value under setting [3] was at most -0.005 and the “scaled lipid accumulation score” value under setting [4] is 0.024.

Turning to `Cc1cc(C(=O)Nc2cc(Nc3ccc4c(/C=C/c5ccccn5)n[nH]c4c3)ccc2F)n(C)n1` [listing 2 of 2 here], under setting [4], the “scaled lipid accumulation score” value is 1.61 (active).

`CNC(=O)c1ccccc1Sc1ccc2c(/C=C/c3ccccn3)n[nH]c2c1` [Axitinib]: the “scaled lipid accumulation score” value is at most -0.001 under setting [1]; at most -0.001 under setting [2]; at most -0.001 under setting [3]; at most 0 under setting [5]; ≤ 0 and ≤ -0.001 under setting [4].

Turning to `CCCCC[C@H](O)CC[C@@H]1[C@H]2Cc3cccc(OCC(=O)O)c3C[C@H]2C[C@H]1O` [Treprostinil], under setting [6], the “scaled lipid accumulation score” value is 0.05.

Regarding `CCCC(=O)[O-].[Na+]` [Sodium Butyrate], the “scaled lipid accumulation score” value under setting [6] was at most 0.

For `CCCCCCCCCCOCCC(=O)O` [4-Oxatetradecanoic acid], the “scaled lipid accumulation score” value under setting [6] is 0.156.

Regarding `C1=N/C2=N/c3ccc(OCCN4CCCC4)c(c3)COC/C=C/COCc3cccc(c3)C(=C1)N2` [Pacritinib], the “scaled lipid accumulation score” value is 0.184 under setting [1], 0.686 under setting [2] and 0.473 under setting [3].

Turning to `C1=CCOCc2cc(ccc2OCCN2CCCC2)Nc2nccc(n2)-c2cccc(c2)COC1` [Pacritinib], the “scaled lipid accumulation score” value under setting [4] was 0.932 (active).

Consider `C1=N/C2=N/c3ccc(OCCN4CCCC4)c(c3)COC/C=C/COCc3cccc(c3)C(=C1)N2` [Pacritinib (SB1518)], for which the “scaled lipid accumulation score” value was 0.536 under setting [5] and 0.41 under setting [4].

On to `Cn1c(N2CCCCS2(=O)=O)nc(C(=O)NCc2ccc(F)cc2)c(O)c1=O`, for which the “scaled lipid accumulation score” value by setting is: under setting [5], 0.024; under setting [4], at most 0.

For the compound `NCCNc1ncc(C(N)=O)c(Nc2cccc(C(F)(F)F)c2)n1` [Syk Inhibitor II], the “scaled lipid accumulation score” value under setting [5] was 0.589.

Turning to `CC1c2ccccc2CN1CC1=NCCN1` (stereo not given), the “scaled lipid accumulation score” value under setting [4] was 0.014.

For `CCCCC[C@H](O)/C=C/[C@H]1C2COC(C2)[C@@H]1C/C=C/CCCC(=O)O` (stereo not given in full), the “scaled lipid accumulation score” value under setting [6] was at most 0.

Consider `CC[C@@H](C)Nc1cc(C(=O)NC2CC3CCC(C2)N3c2ccc(C(=O)C3CC3)cn2)c(C)cc1C(N)=O` (stereo not given in full), for which the “scaled lipid accumulation score” value under setting [4] is 0.853 (active).

With `CC[C@@H](C)Nc1cc(C(=O)N[C@H]2C[C@H]3CC[C@@H](C2)N3c2ccc(C(=O)C3CC3)cn2)c(C)cc1C(N)=O`, the “scaled lipid accumulation score” value under setting [5] is 0.762.

Turning to `NC(=O)c1ccc[n+]([C@@H]2O[C@H](COP(=O)([O-])OP(=O)(O)OC[C@H]3O[C@@H](n4cnc5c(N)ncnc54)[C@H](OP(=O)(O)O)[C@@H]3O)[C@@H](O)[C@H]2O)c1` [Sodium beta-nicotinamide adenine dinucleotide phosphate], under setting [4], the “scaled lipid accumulation score” value is at most -0.027.

Take `CC1Nc2ccc(Cl)cc2S(=O)(=O)N1` (stereo not given): the “scaled lipid accumulation score” value under setting [4] was at most -0.006.

For the compound `CC(=O)c1ncc([C@@H](O)[C@H](O)[C@H](O)CO)[nH]1` [2-Acetyl-5-tetrahydroxybutyl Imidazole], the “scaled lipid accumulation score” value under setting [6] was at most 0.

Consider `COc1ccc(/C=C/c2nc(NCCCN(C)C)c3ccccc3n2)cc1`, for which, under setting [4], the “scaled lipid accumulation score” value was 0.387.

In the case of `Cc1[nH]c2ccccc2c1CCNCc1ccc(/C=C/C(=O)NO)cc1` [Panobinostat (LBH589)], the “scaled lipid accumulation score” value under setting [5] is 0.728 and the “scaled lipid accumulation score” value under setting [4] was 0.587.

In the case of `O=c1cc(N2CCNCC2)oc2c(-c3ccccc3)cccc12` [listing 1 of 2 here], the “scaled lipid accumulation score” value under setting [5] was 0.39.

As for `O=c1cc(N2CCOCC2)oc2c(-c3ccccc3)cccc12`, the “scaled lipid accumulation score” value runs as follows: under setting [6], 0.001; under setting [5], at most 0; under setting [4], ≤ 0 and 0.005; (library stock concentration: 16.3 mM) at most -0.012.

As for `O=c1cc(N2CCNCC2)oc2c(-c3ccccc3)cccc12` [listing 2 of 2 here], the “scaled lipid accumulation score” value under setting [4] was 1.28 (active).

For `O=c1cc(N2CCOCC2)oc2c(-c3ccccc3)cccc12` [LY-294,002 hydrochloride], under setting [4], the “scaled lipid accumulation score” value was 0.089.

With `CCC1(O)CC2CN(CCc3c([nH]c4ccccc34)[C@@](C(=O)OC)(c3cc4c(cc3OC)N(C)C3[C@]45CCN4CC=C[C@@](CC)([C@@H](OC(C)=O)[C@]3(O)C(=O)OC)[C@H]45)C2)C1.O=S(=O)(O)O` (stereo not given in full) [Vinblastine sulfate salt], the “scaled lipid accumulation score” value under setting [4] is 0.877 (active).

Turning to `CC[C@]1(O)C[C@H]2CN(CCc3c([nH]c4ccccc34)[C@@](C(=O)OC)(c3cc4c(cc3OC)N(C)[C@H]3[C@@](O)(C(=O)OC)[C@H](OC(C)=O)[C@]5(CC)C=CCN6CC[C@]43[C@@H]65)C2)C1.O=S(=O)(O)O` [Vinblastine sulfate], under setting [4], the “scaled lipid accumulation score” value was 1.67 (active).

Turning to `CCCCCCCCCCCCCCCCCC(=O)OC(CC(=O)O)C[N+](C)(C)C` (racemic) [DL-Stearoylcarnitine chloride], under setting [4], the “scaled lipid accumulation score” value was 0.037.

Consider `CCCCCCCCCCCCCCCC(=O)OC[C@H](O)[C@H]1OC(=O)C(O)=C1O` [Ascorbyl palmitate], for which the “scaled lipid accumulation score” value (library stock concentration: 4.8 mM) is 0.002.

Take `CC(=O)N[C@@H](CCC(=O)O)C(=O)O` [Acetylglutamic acid]: under setting [4], the “scaled lipid accumulation score” value is at most 0.

Take `CCCCN1CCCC1CNC(=O)c1cc(C#N)c2ccccc2c1OC` (stereo not given) [Nafadotride]: the “scaled lipid accumulation score” value under setting [4] was 0.668 and 0.214.

On to `CS(=O)(=O)c1ccc(-c2nc(-c3ccc(F)cc3)c(-c3ccncc3)[nH]2)cc1`, for which the “scaled lipid accumulation score” value under setting [5] is at most 0.

`CN(C)CC[C@@H](c1ccc(Br)cc1)c1ccccn1`: the “scaled lipid accumulation score” value under setting [4] is at most 0.

For the compound `O=C1NCCc2[nH]c(-c3ccncc3)cc21`, the “scaled lipid accumulation score” value reads like this: under setting [1], at most -0.016; under setting [2], 0.1; under setting [3], 0.125; under setting [5], at most 0; under setting [4], 0.19.

`CCCCCCCCCCCCCC(=O)O` [Myristic Acid]: the “scaled lipid accumulation score” value under setting [6] is at most 0.

As to `c1cn2cc(-c3ccc4cn[nH]c4c3)nc(Nc3ccc(N4CCOCC4)cc3)c2n1` [Entospletinib] [listing 1 of 2 here], the “scaled lipid accumulation score” value by setting is: under setting [3], 1.2 (active); under setting [4], 1.21 (active).

For the compound `c1cn2cc(-c3ccc4cn[nH]c4c3)nc(Nc3ccc(N4CCOCC4)cc3)c2n1` [Entospletinib] [listing 2 of 2 here], the “scaled lipid accumulation score” value under setting [1] is at most 0 and the “scaled lipid accumulation score” value under setting [2] was 0.023.

With `c1cn2cc(-c3ccc4cn[nH]c4c3)nc(Nc3ccc(N4CCOCC4)cc3)c2n1`, the “scaled lipid accumulation score” value reads like this: under setting [5], 1.04 (active); under setting [4], 0.944 (active).

As for `c1nc2c(NC3CCCCC3)nc(Nc3ccc(N4CCOCC4)cc3)nc2[nH]1` [Reversine], under setting [5], the “scaled lipid accumulation score” value was at most 0.

For the compound `Cc1cc(N2CCOCC2)ccc1Nc1nc(NC2CCCCC2)c2[nH]cnc2n1`, the “scaled lipid accumulation score” value runs as follows: under setting [5], 0.091; under setting [4], at most 0.

Regarding `Cn1c(=O)c(-c2c(Cl)cccc2Cl)cc2cnc(Nc3ccc(N4CCOCC4)cc3)nc21`, the “scaled lipid accumulation score” value under setting [4] is at most 0.
